Each structure is given as a SMILES string. Inconclusive results are not listed. Entries that show only a call come without a potency. The source made the active and inactive calls. The call rests on the fitted dose curve; in most records, active means well fitted inhibition curve with a large enough effect; inconclusive means small, poorly fitted or top-dose-only effect; inactive means no such curve, though single readings can be large or run the other way.

The test addresses Rap guanine nucleotide exchange factor 3 (Homo sapiens) (UniProt O95398). The experiment in a line: Confirmatory qHTS for antagonist of cAMP-regulated guanine nucleotide exchange factor 3 (EPAC1) (AID 1645880). Further: nearly all actives have a fitted effect of over 55% in size. The settings on record: EPAC1 Rap1B-BODIPY-GDP exchange, fluorescence; series mostly up to 115 µM. The gist of the method: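 Released BODIPY-GDP fluoresces less than Rap1-bound BODIPY-GDP; the signal is followed at 480/540 nm at 5-min intervals over 30 min, after 5 min at room temperature. Reactions contain 100 nM EPAC1, 250 nM RAP1B-BODIPY-GDP and 50 uM GDP; results are normalized to ATA and DMSO.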

Sequence of Rap guanine nucleotide exchange factor 3 (Homo sapiens) (O95398 whole entry, looked up): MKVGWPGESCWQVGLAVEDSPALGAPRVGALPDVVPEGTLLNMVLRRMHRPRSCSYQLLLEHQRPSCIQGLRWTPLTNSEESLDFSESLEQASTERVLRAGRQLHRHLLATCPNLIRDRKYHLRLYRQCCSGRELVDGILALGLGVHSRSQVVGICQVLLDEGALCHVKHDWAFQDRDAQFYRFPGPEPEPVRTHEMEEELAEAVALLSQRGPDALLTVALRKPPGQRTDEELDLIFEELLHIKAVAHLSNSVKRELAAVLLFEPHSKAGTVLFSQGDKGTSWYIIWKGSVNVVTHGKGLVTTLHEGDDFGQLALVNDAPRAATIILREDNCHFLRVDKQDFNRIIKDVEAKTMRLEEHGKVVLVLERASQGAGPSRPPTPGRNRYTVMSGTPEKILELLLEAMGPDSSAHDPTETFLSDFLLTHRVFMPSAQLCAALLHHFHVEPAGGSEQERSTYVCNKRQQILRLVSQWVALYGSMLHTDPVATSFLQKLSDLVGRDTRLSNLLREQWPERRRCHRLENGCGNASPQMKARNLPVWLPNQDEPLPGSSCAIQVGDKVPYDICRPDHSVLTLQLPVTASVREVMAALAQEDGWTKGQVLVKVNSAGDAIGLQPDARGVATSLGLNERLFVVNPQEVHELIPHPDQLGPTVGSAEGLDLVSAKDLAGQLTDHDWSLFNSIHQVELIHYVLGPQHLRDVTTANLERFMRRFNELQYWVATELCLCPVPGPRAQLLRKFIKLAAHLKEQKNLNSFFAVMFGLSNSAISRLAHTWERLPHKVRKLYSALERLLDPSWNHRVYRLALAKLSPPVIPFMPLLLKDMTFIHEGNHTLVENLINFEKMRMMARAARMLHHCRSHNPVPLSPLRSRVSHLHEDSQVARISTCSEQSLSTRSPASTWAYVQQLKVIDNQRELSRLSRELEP

Regarding `C#C[C@]1(OC(C)=O)CC[C@H]2[C@@H]3CCC4=CC(=O)CC[C@@H]4[C@H]3CC[C@@]21C`, the Potency result is “inactive”.

(Values after PubChem BioAssay (NCATS).)
